# PubChem BioAssay AID1671192 (National Center for Advancing Translational Sciences (NCATS), 2021)
# Results filed as inconclusive are left out. Activity calls are given as the source filed them. Calls come from the whole dose curve; as a rule, active = well fitted curve in the direction sought with a large enough effect; inconclusive = small, poorly fitted or top-dose-only effect, or another doubt; inactive = no such curve, though single readings can be large or run the other way.
# Molecular target: Polyunsaturated fatty acid lipoxygenase ALOX15 (Homo sapiens) (UniProt P16050)
# Assay: Counterscreen qHTS for inhibitors of human arachidonate 12S-lipoxygenase (ALOX12): ALOX15 Assay
# Method in brief: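 Xylenol orange–ferric complex formation, read as the 573 nm to 405 nm absorbance ratio, tracks product from 50 uM arachidonic acid turned over for 30 min at RT. Enzyme is 40 nM ALOX15, pH 7.5 HEPES buffer, compound-preincubated 15 min.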
# Sequence of Polyunsaturated fatty acid lipoxygenase ALOX15 (Homo sapiens) (P16050 whole entry, looked up): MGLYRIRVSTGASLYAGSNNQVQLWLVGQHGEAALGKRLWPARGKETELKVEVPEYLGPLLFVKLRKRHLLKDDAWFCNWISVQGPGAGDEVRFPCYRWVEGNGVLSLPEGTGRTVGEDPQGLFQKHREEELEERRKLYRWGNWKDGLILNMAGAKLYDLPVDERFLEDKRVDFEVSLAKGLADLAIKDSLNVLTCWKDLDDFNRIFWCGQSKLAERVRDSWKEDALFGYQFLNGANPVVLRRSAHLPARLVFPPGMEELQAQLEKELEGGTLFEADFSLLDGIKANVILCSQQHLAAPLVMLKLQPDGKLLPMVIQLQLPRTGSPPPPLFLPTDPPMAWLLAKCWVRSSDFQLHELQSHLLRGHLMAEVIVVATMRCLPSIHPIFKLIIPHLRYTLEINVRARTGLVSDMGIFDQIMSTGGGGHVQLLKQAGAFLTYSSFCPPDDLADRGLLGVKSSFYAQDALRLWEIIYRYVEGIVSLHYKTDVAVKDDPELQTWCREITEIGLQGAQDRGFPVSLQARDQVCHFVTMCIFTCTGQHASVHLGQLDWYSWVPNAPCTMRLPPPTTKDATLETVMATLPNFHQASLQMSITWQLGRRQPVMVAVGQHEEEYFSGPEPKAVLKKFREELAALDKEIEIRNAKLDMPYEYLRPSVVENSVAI
row,SMILES,outcome
1,O=C(NC1CC1)c1cc(C2CC2)nc2onc(C3CCNC3)c12 (stereo not drawn),inactive
2,CN(c1ccccc1)C1CNC1,inactive
3,COc1cc(CN2CCCCC23Cc2ccccc2CNC3=O)ccc1F (stereo not drawn),inactive
4,CNC(=O)c1cn2c(n1)CN(C(=O)OC)CC2,inactive
5,NCc1ccc(-c2ccc(F)cc2)cc1,inactive
6,CC(C)CNC(=O)c1cc(C2CC2)nc2onc(C3CCCNC3)c12 (stereo not drawn),inactive
7,O=C(c1cc(C2CC2)nc2c1c(C1CCCN1)nn2-c1ccccc1)N1CCOCC1 (stereo not drawn),inactive
8,CCNc1ncnc2c1CN(C1CCCNCC1)C(=O)CN2C (stereo not drawn),inactive
